Reference: the supplement of paper PMC12819154, “High-throughput peptide-centric local stability assay extends protein–ligand identification to membrane proteins, tissues and bacteria” (Nature Structural & Molecular Biology, 2025)

What follows are targets tested with Nc1ncnc2c1ncn2[C@@H]1O[C@H](COP(=O)(O)OP(=O)(O)OP(=O)(O)O)[C@@H](O)[C@H]1O [adenosine 5'-triphosphate] (assay: log2 fold change of tryptic peptide abundance, ligand vs vehicle (limited proteolysis) (log2 ratio); higher = more trypsin-susceptible (destabilized)). Details: ligand concentration: 5 mM; sample: E. coli desalted lysate; replicate design: treated before aliquoting.
Protocol: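 HT-PELSA: desalted E. coli K-12 BW25113 lysate (with 12 mM MgCl2) incubated with 5 mM ATP (pH 7) or water for 30 min at 25 C, then a 4 min trypsin pulse at 22 C. Peptides were quantified by DIA-MS (4 replicates). Value is the peptide log2 fold change (treated/control); negative = stabilized. Scale: negative = ligand-stabilized region.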
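Further: lysate desalted by size exclusion to strip endogenous ATP, peptide intensities built from DIA-NN precursor signals, and peptides missing any value discarded before comparison.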

Point of comparison: “UniProt P0ACL0 (peptide sequence: IILAGGELR, peptide start residue: 137)”, log2 fold change -0.596. Against it:
- UniProt P22525 (peptide sequence: AGVLALNIQR, peptide start residue: 356) — higher, -0.343
- UniProt P45579 (peptide sequence: VAAAHAVHNGLTVLPQTEK, peptide start residue: 253) — higher, 0.992
- UniProt P0A6B4 (peptide sequence: QLAIFNTFCEGKPGQR, peptide start residue: 174) — higher, 0.707
- UniProt P36938 (peptide sequence: FMHLDKDGAIR, peptide start residue: 268) — lower, -0.898
- UniProt P31802 (peptide sequence: GMSGLDTLNALRR, peptide start residue: 64) — higher, 0.209
- UniProt P24173 (peptide sequence: IKLPWGAPHEEER, peptide start residue: 213) — within 0.2 log units, -0.445
- UniProt P45577 (peptide sequence: VAGEMNLSKTQLR, peptide start residue: 46) — higher, 0.623
- UniProt P13857 (peptide sequence: TVQGNVMLHQR, peptide start residue: 54) — within 0.2 log units, -0.406
